From PubChem BioAssay (NCATS)
Inconclusive results are not listed. Active and inactive are the calls of the source. Calls follow the shape of the dose curve; as a rule, active = well fitted cell-killing curve with a large enough effect; inconclusive = small, poorly fitted or top-dose-only effect; inactive = flat fitted curve, though single readings scatter.

Assay: Cell Viability - LYMP2-024 (AID 988);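 also: plate controls were DMSO only for no effect and 92 µM tetraoctylammonium bromide for full effect; nearly all actives have a fitted effect of over 60% in size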
Details: LYMP2-024 lymphoblastoid cell viability; series mostly up to 92.2 µM; activity change, negative = cytotoxicity: at the top concentration
Summary of the method: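 Human lymphoblastoid cells (2500/well) in complete medium were preincubated 5 hr at 37 C, then exposed to compounds for 24 hr at 37 C. Intracellular ATP was read by CellTiter-Glo luminescence; AC50 from Hill-equation fits of concentration-response data.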

Row | Compound | activity change, negative = cytotoxicity
1 | CC=O | -2.44% (inactive)
2 | Cc1ccc(CO)cc1 | -4.81% (inactive)
3 | Cc1cc([N+](=O)[O-])ccc1N | -9.22% (inactive)
4 | Clc1cc(Cl)cc(Cl)c1 | 10.1% (inactive)
5 | Nc1nc2ccccc2[nH]1 | -21% (inactive)
6 | NC(=O)c1ccccc1[N+](=O)[O-] | -0.904% (inactive)
7 | COc1ccc(N)c(C)c1 | -10.2% (inactive)
8 | O=C(O)c1cccc(Cl)c1Cl | -10.5% (inactive)
9 | O=C(O)CNC(=O)c1ccc(CO)o1 | -7.35% (inactive)
10 | CCOc1cccc(N)c1 | -0.74% (inactive)
11 | CCC(C)(C)C(=O)O | -8.18% (inactive)
12 | COc1ccc(OC)cc1 | -6.53% (inactive)
13 | CCNS(=O)(=O)c1ccc(C)cc1 | 6.09% (inactive)
14 | CCOc1ccccc1N | -2.04% (inactive)
15 | C=CC(=O)NC(C)C | -11.8% (inactive)
16 | Cc1ccc2cccnc2c1 | -3.27% (inactive)
17 | CCCCCCO | -19.7% (inactive)

Row | Compound | activity change, negative = cytotoxicity
18 | CC(=O)Nc1ccccc1C | -8.22% (inactive)
19 | CC(C)(c1cc(Br)c(OCC(Br)CBr)c(Br)c1)c1cc(Br)c(OCC(Br)CBr)c(Br)c1 (configuration not stated) | -8.66% (inactive)
20 | COc1ccc(N=[N+]([O-])c2ccc(OC)cc2)cc1 | -27.3% (inactive)
21 | CNc1ccccc1 | -1.91% (inactive)
22 | Oc1c(Cl)ccc(Cl)c1Cl | -4.69% (inactive)
23 | CN(C)CCCNCCCN | -26% (inactive)
24 | O=C(Cl)c1cccc([N+](=O)[O-])c1 | -4.62% (inactive)
25 | CC(=C/C=C/C(C)=C/C=C/C=C(C)/C=C/C=C(C)/C=C/C(=O)O)/C=C/C(=O)O | -17.3% (inactive)
26 | Cc1cccc(C(=O)O)c1 | 2.32% (inactive)
27 | Cc1ccc2ncccc2c1 | 1.55% (inactive)
28 | Nc1cccc(C(F)(F)F)c1 | -2.41% (inactive)
29 | O=Cc1ccc(C(=O)O)cc1 | -14.3% (inactive)
30 | CC(=O)c1cccc([N+](=O)[O-])c1 | -9.82% (inactive)
31 | CNC(=O)c1ccccc1 | -3.11% (inactive)
32 | CCC(C)(C)OC | -8.59% (inactive)
33 | NC(N)=S | -17% (inactive)

Assay: Cell Viability - LYMP2-026 (AID 989); also: % is scaled to controls: 0 for no effect and ±100 for the full control effect; nearly all actives have a fitted effect of over 50% in size
Details: LYMP2-026 lymphoblastoid cell viability, qHTS; series mostly up to 92.2 µM; activity change, negative = cytotoxic: at the top concentration
Summary of the method: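 Human lymphoblastoid cells (2500/well) in complete medium were preincubated 5 hr at 37 C, then exposed to compounds for 24 hr at 37 C. Cellular ATP was read by CellTiter-Glo luminescence; AC50 from Hill-equation fits of concentration-response data.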

Row | Compound | activity change, negative = cytotoxic
34 | CC=O | 12.7% (inactive)
35 | Cc1ccc(CO)cc1 | -5.16% (inactive)
36 | Cc1cc([N+](=O)[O-])ccc1N | 3.44% (inactive)
37 | Clc1cc(Cl)cc(Cl)c1 | -1.53% (inactive)
38 | Nc1nc2ccccc2[nH]1 | -1.76% (inactive)
39 | NC(=O)c1ccccc1[N+](=O)[O-] | -5.73% (inactive)
40 | COc1ccc(N)c(C)c1 | 4.79% (inactive)
41 | Oc1cccc(Nc2ccccc2)c1 | -9.4% (inactive)
42 | O=C(O)c1cccc(Cl)c1Cl | -1.23% (inactive)
43 | O=C(O)CNC(=O)c1ccc(CO)o1 | 3.85% (inactive)
44 | Nc1cccc2c(=O)[nH][nH]c(=O)c12 | -16% (inactive)
45 | CCOc1cccc(N)c1 | -4.46% (inactive)
46 | CCC(C)(C)C(=O)O | 0.776% (inactive)
47 | ICCc1ccccc1 | -14.9% (inactive)
48 | COc1ccc(OC)cc1 | 0.272% (inactive)
49 | FC(F)(F)c1cccc(Cl)c1 | 1.05% (inactive)
50 | CCNS(=O)(=O)c1ccc(C)cc1 | -4.02% (inactive)
51 | CCOc1ccccc1N | -4.33% (inactive)
52 | C=CC(=O)NC(C)C | 4.9% (inactive)
53 | Cc1ccc2cccnc2c1 | -3.8% (inactive)

Row | Compound | activity change, negative = cytotoxic
54 | CCCCCCO | -1.24% (inactive)
55 | CC(=O)Nc1ccccc1C | 0.973% (inactive)
56 | CC(C)(c1cc(Br)c(OCC(Br)CBr)c(Br)c1)c1cc(Br)c(OCC(Br)CBr)c(Br)c1 (configuration not stated) | -2.22% (inactive)
57 | COc1ccc(N=[N+]([O-])c2ccc(OC)cc2)cc1 | -28.2% (inactive)
58 | CNc1ccccc1 | 1.79% (inactive)
59 | Oc1c(Cl)ccc(Cl)c1Cl | -5.01% (inactive)
60 | CN(C)CCCNCCCN | -7.03% (inactive)
61 | ClC/C=C/CCl | -11.2% (inactive)
62 | O=C(Cl)c1cccc([N+](=O)[O-])c1 | -13% (inactive)
63 | CC(=C/C=C/C(C)=C/C=C/C=C(C)/C=C/C=C(C)/C=C/C(=O)O)/C=C/C(=O)O | -9.75% (inactive)
64 | Cc1cccc(C(=O)O)c1 | 0.468% (inactive)
65 | Cc1ccc2ncccc2c1 | 0.0801% (inactive)
66 | Nc1cccc(C(F)(F)F)c1 | 4.58% (inactive)
67 | O=Cc1ccc(C(=O)O)cc1 | -1.57% (inactive)
68 | NC(=O)/N=N/C(N)=O | -7.82% (inactive)
69 | CC(=O)c1cccc([N+](=O)[O-])c1 | -3.62% (inactive)
70 | CNC(=O)c1ccccc1 | 0.779% (inactive)
71 | O=[N+]([O-])c1cccc(C(F)(F)F)c1 | -15.5% (inactive)
72 | CCC(C)(C)OC | -6.84% (inactive)
73 | NC(N)=S | -7.84% (inactive)

Assay: Cell Viability - LYMP1-002 - Assay at 24 hr (AID 993); also: % is scaled to controls: 0 for no effect and ±100 for the full control effect
Details: LYMP1-002 lymphoblastoid cells viability; series mostly up to 92.2 µM; activity change, negative = cytotoxicity: at the top concentration
Summary of the method: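 Human lymphoblastoid LYMP1-002 cells, 2500/well in complete medium, were treated with compounds for 24 h at 37 C; intracellular ATP was read by CellTiter-Glo luminescence. AC50 values came from Hill-equation fits of qHTS concentration-response data.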

Row | Compound | activity change, negative = cytotoxicity
74 | CC=O | 0.391% (inactive)
75 | Cc1ccc(CO)cc1 | 3.98% (inactive)
76 | Cc1cc([N+](=O)[O-])ccc1N | 0.326% (inactive)
77 | Clc1cc(Cl)cc(Cl)c1 | 0.274% (inactive)
78 | Nc1nc2ccccc2[nH]1 | -3.39% (inactive)
79 | NC(=O)c1ccccc1[N+](=O)[O-] | 4.09% (inactive)
80 | COc1ccc(N)c(C)c1 | -4.02% (inactive)
81 | Oc1cccc(Nc2ccccc2)c1 | -0.262% (inactive)
82 | O=C(O)CNC(=O)c1ccc(CO)o1 | -1.44% (inactive)
83 | Nc1cccc2c(=O)[nH][nH]c(=O)c12 | 1.03% (inactive)
84 | CCOc1cccc(N)c1 | 4.04% (inactive)
85 | CCC(C)(C)C(=O)O | -2.33% (inactive)
86 | ICCc1ccccc1 | -0.269% (inactive)
87 | FC(F)(F)c1cccc(Cl)c1 | 1.83% (inactive)
88 | CCNS(=O)(=O)c1ccc(C)cc1 | 5.91% (inactive)
89 | C=CC(=O)NC(C)C | 3.64% (inactive)
90 | Cc1ccc2cccnc2c1 | 5.82% (inactive)

Row | Compound | activity change, negative = cytotoxicity
91 | CCCCCCO | 2.66% (inactive)
92 | CC(=O)Nc1ccccc1C | -10.7% (inactive)
93 | CC(C)(c1cc(Br)c(OCC(Br)CBr)c(Br)c1)c1cc(Br)c(OCC(Br)CBr)c(Br)c1 (configuration not stated) | 2.89% (inactive)
94 | COc1ccc(N=[N+]([O-])c2ccc(OC)cc2)cc1 | -14.4% (inactive)
95 | CNc1ccccc1 | 0.747% (inactive)
96 | Oc1c(Cl)ccc(Cl)c1Cl | 0.0841% (inactive)
97 | CN(C)CCCNCCCN | -6.75% (inactive)
98 | O=C(Cl)c1cccc([N+](=O)[O-])c1 | 5.55% (inactive)
99 | CC(=C/C=C/C(C)=C/C=C/C=C(C)/C=C/C=C(C)/C=C/C(=O)O)/C=C/C(=O)O | -1.16% (inactive)
100 | Cc1cccc(C(=O)O)c1 | -4.29% (inactive)
101 | Cc1ccc2ncccc2c1 | 2.28% (inactive)
102 | O=Cc1ccc(C(=O)O)cc1 | -0.461% (inactive)
103 | NC(=O)/N=N/C(N)=O | 1.23% (inactive)
104 | CC(=O)c1cccc([N+](=O)[O-])c1 | 8.3% (inactive)
105 | CNC(=O)c1ccccc1 | -1.86% (inactive)
106 | O=[N+]([O-])c1cccc(C(F)(F)F)c1 | -4.96% (inactive)
107 | CCC(C)(C)OC | -0.0529% (inactive)
